Measurements from PubChem BioAssay.
The source made the active and inactive calls. Unless noted, no rule for the calls is given here.

Assays:
[1] = tested on: Wnt5a (protein binding on small-molecule microarray); assay: Wnt5a binders on small-molecule microarray, primary screen, biophysical, 635/667 nm fluorescence (AID 1142); conditions: 635 nm fluorescence, higher = more signal;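 also: fluorescence read at 667 nm with signal to noise per printed feature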
[2] = cell viability in Huh7 cells, primary screen, cytotoxicity control for HCV replication inhibitor project, CellTiter-Glo luminescence, basal, 48 h (AID 1143); conditions: Huh7 HCV replicon, higher = more signal, called active from +8 up or from −8 down;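 also: Huh7 hepatoma cells carrying a hepatitis C replication reporter with no stimulus; test concentration not given here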
[3] = P. aeruginosa biofilm formation inhibitors, primary screen, PAO1 strain, BacTiter-Glo luminescence, LB-PBS (AID 1144); conditions: 12 h, higher = more signal
[4] = CREB reporter modulators without forskolin, primary screen, cell-based, PC12, CRE-LacZ reporter, unstimulated (AID 1145); conditions: no forskolin, luminescence, 4.5 h, higher = more signal, called active from +8 up or from −8 down
[5] = CREB reporter modulators under forskolin, primary screen, cell-based, PC12, CRE-LacZ reporter, forskolin-stimulated (AID 1146); conditions: luminescence, 4.5 h, higher = more signal, called active from +8 up or from −8 down;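 also: PC12 cells with 6xCRE LacZ reporter stimulated by forskolin 10 µM; beta-galactosidase reporter signal reflecting CREB driven transcription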
[6] = target: Streptavidin (Streptomyces avidinii) (UniProt P22629); assay: streptavidin binders on small-molecule microarray, primary screen, artefact control for SMM compound annotation, biophysical, 635/667 nm fluorescence (AID 1147); conditions: streptavidin binding, higher = more signal;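 also: signal reflects streptavidin binding to arrayed compounds as a control protein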
Sequence of Streptavidin (Streptomyces avidinii) (P22629 whole entry, looked up): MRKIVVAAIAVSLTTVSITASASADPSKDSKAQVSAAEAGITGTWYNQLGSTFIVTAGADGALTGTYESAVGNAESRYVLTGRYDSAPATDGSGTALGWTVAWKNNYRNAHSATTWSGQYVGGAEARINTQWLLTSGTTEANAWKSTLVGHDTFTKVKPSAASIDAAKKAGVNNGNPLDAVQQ

[7] = small-molecule binders of probe aInhba, primary screen, biochemical, small-molecule microarray, 635/667 nm fluorescence (AID 1148); conditions: higher = more signal;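 also: score merges 667nm spot fluorescence with signal-to-noise for antibody binding to printed compounds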
Torsin-1A (Homo sapiens) [8] = target: Torsin-1A (Homo sapiens) (UniProt O14656); assay: torsin A binders from cell lysate, primary screen, small-molecule microarray, wild-type, 635/667 nm (AID 1149); conditions: COS7 hTOR1A-WT lysate, 635 nm fluorescence, higher = more signal
Sequence of Torsin-1A (Homo sapiens) (O14656 whole entry, looked up): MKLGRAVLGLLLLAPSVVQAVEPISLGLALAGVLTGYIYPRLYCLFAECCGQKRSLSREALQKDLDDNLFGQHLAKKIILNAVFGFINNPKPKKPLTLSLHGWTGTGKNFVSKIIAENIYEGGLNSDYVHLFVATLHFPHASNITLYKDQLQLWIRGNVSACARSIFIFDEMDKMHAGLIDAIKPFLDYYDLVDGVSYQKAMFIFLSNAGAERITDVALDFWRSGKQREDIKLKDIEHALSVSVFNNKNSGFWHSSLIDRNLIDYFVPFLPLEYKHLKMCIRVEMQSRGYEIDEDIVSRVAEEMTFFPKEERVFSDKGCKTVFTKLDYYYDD

Torsin-1A (Homo sapiens) [9] = target: Torsin-1A (Homo sapiens) (UniProt O14656); assay: small-molecule binders of mutant TOR1A in lysate, primary screen, cell lysate, small-molecule microarray, COS7 lysate, 635/667 nm fluorescence (AID 1150); conditions: COS7 hTOR1A mutant lysate, 635 nm fluorescence, higher = more signal;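 also: score pools 667 nm emission and signal to noise measuring lysate protein binding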
[10] = tested on: Sonic hedgehog protein (Shh); assay: small-molecule binders of Shh protein, primary screen, biochemical, small-molecule microarray, 635/667 nm fluorescence (AID 1151); conditions: small-molecule microarray binding, 635 nm fluorescence; higher = more signal;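 also: Shh protein binding to compounds spotted on small-molecule microarray slides; score combines spot fluorescence intensity with signal-to-noise across triplicate slides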

Row | Structure (SMILES) | composite z-score [1] | z-score [2] | z-score [3] | z-score [4] | z-score [5] | composite z-score [6] | composite z-score [7] | composite z-score (Torsin-1A (Homo sapiens) [8]) | composite z-score (Torsin-1A (Homo sapiens) [9]) | composite z-score [10]
1 | CO[C@H]1O[C@H](CO)[C@@H](OC(=O)Nc2cccc(F)c2)[C@H](OC(=O)Nc2ccc3c(c2)OCO3)[C@@H]1OC(=O)Nc1ccc2c(c1)OCO2 | 0.22 | -3.26 (inactive) | 0.221 (inactive) | -0.207 (inactive) | -0.41 (inactive) | 0.438 | 0.0471 | 1.17 | 1.21 | 0.519
2 | COc1cccc(C)c1NC(=O)O[C@H]1[C@H](OC(=O)Nc2ccccc2)[C@@H](OC(=O)Nc2ccccc2)[C@@H](OC)O[C@@H]1CO | 0.486 | -4.16 (inactive) | -1.16 (inactive) | 1.61 (inactive) | -2.37 (inactive) | 0.163 | 0.0227 | 2.57 | 0.958 | 0.958
3 | COC(=O)C1=CC(CCCO)=CC(c2ccc(CN3CCCC3)cc2)N(C)C=C1C(=O)OC (stereo not given) | 0.408 | 0.209 (inactive) | 0.0505 (inactive) | -0.464 (inactive) | -0.0736 (inactive) | 0.532 | 0.0658 | -1.01 | -0.418 | -0.284
4 | [N-]=[N+]=Nc1ccccc1C[C@@]1(C(=O)NCC(O)CO)N=C(c2ccc(OCCCO)cc2)O[C@@H]1c1ccccc1N=[N+]=[N-] (stereo not given in full) | 1.28 | -4.99 (inactive) | -0.0717 (inactive) | 0.825 (inactive) | -1.42 (inactive) | 1.23 | -0.0504 | 1.53 | 0.0816 | -0.59
5 | COc1ccc([Si](C)(C)[C@H]2[C@H](CC(=O)N(CCO)Cc3ccccc3)O[C@@]3(C(=O)N(Cc4ccc(N5C(=O)c6cccc7cccc5c67)cc4)c4ccccc43)[C@@H]2C)cc1 | 0.954 | -4.47 (inactive) | 0.278 (inactive) | 0.353 (inactive) | -0.429 (inactive) | 0.555 | 0.545 | -0.237 | 0.454 | 2.17
6 | CC(C)c1ccc(NN2C(C(O)c3ccccc3)C=CC3C(=O)N(c4ccccc4)C(=O)C32)cc1 (stereo not given) | 0.297 | -0.0828 (inactive) | -0.89 (inactive) | 0.433 (inactive) | -0.0336 (inactive) | 0.576 | 0.271 | -0.388 | 0.514 | -0.983
7 | C[C@]1(C(=O)O)c2ccccc2C(=O)N(Cc2cc(C(F)(F)F)cc(C(F)(F)F)c2)[C@H]1c1ccc(CO)cc1 | 0.0785 | 0.104 (inactive) | -0.518 (inactive) | 0.531 (inactive) | 0.165 (inactive) | 1.41 | 0.0227 | -0.652 | -0.113 | 1.64
8 | C=C(C(=O)CC[C@@H](OC(=O)c1ccccc1-c1ccccc1C(=O)O)c1ccc(OCCO)cc1)C(C)C | 1.04 | 0.0006 (inactive) | -0.367 (inactive) | 3.88 (inactive) | 2.07 (inactive) | 0.0206 | -0.0468 | -0.13 | 0.261 | 2.1
9 | C=CCNC(=O)[C@H]1[C@@H]2C(=O)O[C@@H](c3ccccc3)[C@@H](c3ccccc3)N2[C@@H](c2ccc(O)cc2)[C@]12C(=O)Nc1ccccc12 | -0.124 | -0.792 (inactive) | -0.683 (inactive) | -0.195 (inactive) | -0.0955 (inactive) | -0.642 | -0.128 | 0.64 | 0.778 | 0.279
10 | C=CCOC(=O)[C@H]1[C@@H]2C(=O)O[C@@H](c3ccccc3)[C@@H](c3ccccc3)N2[C@@H](c2ccc(OCCOC(=O)[C@H]3C[C@H]4C(=O)NCC(=O)N4[C@H]3c3ccc(O)cc3)cc2)[C@]12C(=O)Nc1ccccc12 | 0.592 | -0.525 (inactive) | -0.799 (inactive) | -1.08 (inactive) | -0.306 (inactive) | 0.341 | 0.615 | 0.603 | 1.14 | 2.22
11 | C=CC[C@]1(C(=O)NCC(O)CO)N=C(c2ccc(OCCCO)cc2)O[C@H]1c1ccccc1CN=[N+]=[N-] (stereo not given in full) | 0.176 | -0.627 (inactive) | 0.381 (inactive) | 0.652 (inactive) | -0.163 (inactive) | 0.184 | 0.249 | 0.598 | 2.58 | -0.803
12 | COC(=O)[C@@]1(Cc2ccc(F)cc2)[C@H]2c3cc(C(=O)N4CCCC4)n(CCc4c[nH]c5cc(F)ccc45)c3C[C@H]2CN1C(=O)c1ccccc1 | 1.43 | -2.66 (inactive) | 0.449 (inactive) | 0.197 (inactive) | 0.654 (inactive) | 1.12 | 0.0049 | 1.2 | 1.29 | 0.0034
13 | COc1ccc(C(=O)Nc2ccc(CN3C(=O)[C@]4(O[C@H](CC(=O)N(CCO)Cc5ccccc5)[C@@H]([Si](C)(C)c5ccc(OC)cc5)[C@@H]4C)c4ccccc43)cc2)cc1 | 0.334 | -4.06 (inactive) | 0.52 (inactive) | 0.339 (inactive) | -0.221 (inactive) | -0.138 | -0.128 | 0.689 | -0.0595 | 1.94
14 | C=CCOC(=O)[C@H]1[C@@H]2C(=O)O[C@@H](c3ccccc3)[C@@H](c3ccccc3)N2[C@@H](c2ccc(OCCOC(=O)[C@@H]3C[C@@H]4C(=O)N[C@@H](Cc5ccccc5)C(=O)N4[C@@H]3c3ccc(O)cc3)cc2)[C@]12C(=O)Nc1ccc(I)cc12 | 0.305 | -0.268 (inactive) | 0.0872 (inactive) | 0.81 (inactive) | 0.695 (inactive) | 0.387 | 0.124 | -0.305 | 0.237 | 1.93
